# High-throughput results: PubChem, several laboratories
# Only some compounds are listed: those with a hit (about 3.2% of all), similar ones and a draw of the others.
# CHT block: inhibitors of human choline transporter CHT | CHT-expressing cells, membrane potential dye, choline response; hits give low values | B-score at 10 µM | Q9GZV3 | 0.86% of 310,000 active;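 active = B-score over 3 SD under the library average, and starting fluorescence ratio not unusually high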;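 also: choline stimulus applied at its EC90 after an EC20 pre-addition; B-score computed on integrated fluorescence ratio after choline addition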
# CHT PAM: allosteric activators of human choline transporter CHT; Q9GZV3; CHT-expressing cells, membrane potential dye, choline EC20; hits give high values; LV-AA mutant CHT in HEK293 cells; B-score at 10 µM; 0.49% of 310,000 active;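 active = initial fluorescence not abnormally high and integrated response B-score, plate-corrected, over 3 SD above library mean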
# ANO1 block: mouse TMEM16A channel inhibition, primary screen; HEK293 TMEM16A/YFP iodide influx fluorescence, ionomycin; 1.2% of 310,000 active; Q8BHY3; normalized B-score (activity score, 25-100; higher = stronger inhibition) at 10 µM;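 active = ratio plate-corrected score three or more library SD toward inhibition, starting fluorescence score within five deviations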;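 also: score derived from kinetic fluorescence span divided by baseline fluorescence per well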
# Rce1 inhib: blocks yeast Ras-converting enzyme; Q03530; yeast membranes, quenched prenylated peptide cleavage fluorescence; calls only; 0.27% of 290,000 active; AID 2563;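 active = fall in fluorescence gain of 50% or more versus controls, with final raw signal at or below 3038400; inconclusive = same 50% fall but final raw signal above 3038400; inactive = fall in fluorescence gain under 50%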;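 also: plate controls were neutral control wells for no effect and wells lacking membranes for full effect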
# ANO1 activ: activates or potentiates the mouse TMEM16A chloride channel; B-score at 10 µM; HEK293 TMEM16A/YFP-H148Q/I152L, iodide quench fluorescence; hits give low values; Q8BHY3; 0.3% of 340,000 active;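 active = fluorescence-ratio B-score plate-corrected deviation score at least 3 library SD below zero, with starting fluorescence score within 5 deviations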;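 also: channel opened by trigger with iodide after compound preincubation; score built on the fluorescence ratio of max minus min over baseline; more negative score means more quench and so TMEM16A activation or potentiation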
# Kir21 inh: blocks the mouse Kir2.1 inward-rectifier potassium channel | P35561 | HEK293-Kir2.1, FluxOR thallium flux fluorescence; hits give low values | B-score at 10 µM | 0.85% of 310,000 active | AID 1672;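 active = fluorescence ratio B-score at or below minus 3 SD of library scores, with starting-brightness B-score within 2 SD, cut at about -4.2 in these data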;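 also: channel flux triggered by added potassium and thallium sulfate stimulus; B-score of peak minus minimum fluorescence over baseline after thallium stimulus; more negative B-score means stronger Kir2.1 block with less thallium influx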
# CHT block conf: human CHT inhibition, confirmatory screen. shares compounds with CHT block. CHT-expressing cells, choline membrane potential dye; LV-to-AA substituted CHT, HEK293 cells. CHT activity remaining % of control (hits give low values), % at 10 µM. 70% of 2,400 active;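 active = choline transporter activity left, mean of duplicates at 10 µM, below buffer-only control mean minus 3 SD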;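 also: depolarization triggered by choline at its EC90 following an EC20 pre-addition; 0% = hemicholinium-3 full block and 100% = buffer-only control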
# HEK293 CHT ctr: CHT inhibitor counter-screen hit in parental HEK293 cells. shares compounds with CHT block. membrane potential dye, choline response; active = decrease or increase beyond buffer ±3SD. 4% of 2,400 active. membrane potential ratio readout (active if shifted either direction beyond buffer ±3SD; no single direction) at 10 µM;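 also: parental cells lack the transporter so any hit is non-specific; ratio is peak minus trough fluorescence over baseline after EC90 choline challenge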
# * hit, by the source's call; i = inactive; ? = inconclusive; . = no result given.
SMILES,CHT block,CHT PAM,ANO1 block,Rce1 inhib,ANO1 activ,Kir21 inh,CHT block conf,HEK293 CHT ctr
CC(=O)Nc1ccc(S(=O)(=O)NCCc2cn3nc(C)c(C)nc3n2)cc1,i,i,i,i,i,1.3,.,.
CC(=O)N/N=C/c1c(C)[nH]n(-c2ccccc2)c1=O,-5.8*,i,i,.,i,0.63,i,i
CCOC(=O)c1c(NC(=O)C(C)N2CCN(S(=O)(=O)c3cccs3)CC2)sc2c1CCC(C)C2 (configuration not stated),i,i,i,i,i,1.5,.,.
CC(c1ccccc1)N1CC(C(=O)N2CCN(Cc3ccc(C#N)cc3)CC2)CC1=O (configuration not stated),.,.,.,.,i,.,.,.
Cc1ccc(C(=O)N/C(=C\c2cccs2)c2nc3ccccc3[nH]2)cc1,-5*,i,i,i,i,-0.99,64%*,i
COc1ccc2nc(NC(=O)CN3C(=O)NC4(CCCCC4)C3=O)sc2c1,i,i,i,i,i,0.49,.,.
Cc1ccc(SCCC(=O)Nc2ccc(OCc3ccccc3)cc2)cc1,i,i,i,i,i,1.5,.,.
Cc1ccc(S(=O)(=O)N2[C@@H](c3ccc(Cl)cc3)C(C(=O)O)=CC[C@H]2c2ccc(Cl)c(Cl)c2)cc1,-6.2*,i,100*,.,i,.,65%*,i
COc1ccc(C2N(c3ccc4c(c3)OCCO4)C(=O)C2(F)F)cc1OC (configuration not stated),i,i,i,i,i,1.8,.,.
Cc1cc(=O)[nH]c(SCC(=O)c2ccc(C)c(C)c2)n1,-7.3*,i,i,i,i,0.18,64%*,i
CC1CCN(CC(CS(=O)(=O)c2ccc([N+](=O)[O-])cc2)N2CCC(C)CC2)CC1 (configuration not stated),i,i,i,i,i,1,.,.
CCOC(=O)c1cccc(Nc2nc(C)cc(C)n2)c1,i,i,i,.,i,.,.,.
CC(C)(C)c1ccc(C(=O)Nc2cccnc2)cc1,i,i,i,.,i,0.47,.,.
C=CCC(NCc1ccccc1)c1ccco1 (configuration not stated),i,i,i,i,i,0.88,.,.
O=C(Nc1ccccc1C(=O)NCCCN1CCOCC1)c1ccc(F)cc1,-7.9*,i,i,i,i,2.2,38%*,i
O=C(Nc1sc2c(c1C(=O)O)CCCC2)c1ccc(Cl)cc1,-6.3*,i,i,i,i,1.4,53%*,i
CC1=C(C(=O)N2CCCC(CCC(=O)NCc3ccccc3F)C2)OCCO1 (configuration not stated),-6.1*,i,i,i,i,-0.01,i,i
Cc1ccc(-n2nc3c(=O)n(C(C)C(=O)NCCCc4ccccc4)nc(C)c3c2C)cc1 (configuration not stated),-5*,i,i,i,i,-1.5,i,i
Cc1ccc(C(C)NC(=S)NC2CCCCC2)cc1C (configuration not stated),-12*,i,i,i,i,-5.3*,22%*,i
CCOC(=O)Cc1csc(N/C(=N/S(=O)(=O)c2ccc(F)cc2F)c2ccccc2)n1,-6.8*,i,i,i,i,1,63%*,i
CC(=O)N1c2c(cc(Br)cc2S(=O)(=O)N2CCCCC2)CC1C (configuration not stated),i,i,i,i,i,-0.07,.,.
Cc1ccc(C(=O)NN2C(=O)/C(=C/c3cn(C)c4ccccc34)SC2=S)cc1,i,i,i,.,i,.,.,.
CN1CCCN(c2ncnc3scc(-c4ccc(F)cc4)c23)CC1,-10*,i,i,i,i,-0.05,24%*,i
CCOc1cc(N2CCOCC2)c(OCC)cc1NC(=O)c1c(-c2ccccc2Cl)noc1C,i,i,i,i,i,2.1,.,.
